# Assay results reported in PubChem BioAssay AID1631 (National Center for Advancing Translational Sciences (NCATS), 2009).
# The campaign covered roughly 260,000 compounds. About 890 (0.34%) were called active. Inconclusive results (about 1%) are left out. What follows is part of a selection rich in actives, with near analogues and random picks from the rest. Unmarked numbers belong to inactive results. Calls follow the shape of the dose curve; as a rule, active = well fitted activation curve with a large enough effect; inconclusive = small, poorly fitted or top-dose-only effect; inactive = no such curve, though single readings can be large or run the other way.
# Target: Pyruvate kinase PKM (Homo sapiens) (UniProt P14618)
# Assay: qHTS Assay for Activators of Human Muscle isoform 2 Pyruvate Kinase; also: nearly all actives have a fitted effect of over 55% in size
# Conditions: purified PKM2, Kinase-Glo ATP luminescence; Potency: activation; series mostly up to 57.5 µM; activation: at the top concentration
# Outline: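 Purified hPK-M2 (>95%) run at intermediate activity with 0.1 mM ADP and 0.5 mM PEP in 50 mM imidazole pH 7.2, KCl, MgCl2; 1 h room temperature. ATP formed read by Kinase-Glo luminescence; normalized to uninhibited and no-enzyme controls.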
# % is scaled to controls: 0 for no effect and ±100 for the full control effect; potency is read from the fitted curve at half-maximal effect.
# Chain of Pyruvate kinase PKM (Homo sapiens) (P14618 whole entry, looked up, canonical isoform): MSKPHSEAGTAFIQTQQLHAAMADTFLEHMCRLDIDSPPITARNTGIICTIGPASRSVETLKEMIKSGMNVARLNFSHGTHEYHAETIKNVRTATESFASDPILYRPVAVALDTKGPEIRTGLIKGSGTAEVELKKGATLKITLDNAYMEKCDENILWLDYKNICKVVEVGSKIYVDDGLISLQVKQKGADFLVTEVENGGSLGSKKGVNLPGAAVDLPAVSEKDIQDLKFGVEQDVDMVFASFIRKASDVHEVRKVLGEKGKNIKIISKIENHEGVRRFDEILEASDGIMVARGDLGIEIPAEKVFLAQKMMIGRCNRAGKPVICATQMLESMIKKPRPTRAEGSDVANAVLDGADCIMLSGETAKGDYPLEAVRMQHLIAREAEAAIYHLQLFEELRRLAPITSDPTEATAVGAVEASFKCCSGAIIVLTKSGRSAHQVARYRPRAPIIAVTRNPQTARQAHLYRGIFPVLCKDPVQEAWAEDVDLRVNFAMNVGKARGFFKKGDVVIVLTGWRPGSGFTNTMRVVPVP
SMILES,activation,Potency
CCC(=O)Nc1c(S(=O)(=O)c2ccccc2)c2nc3ccccc3nc2n1Cc1ccccc1,0.876%,
Cc1ccc(S(=O)(=O)c2c(N)n(C)c3nc4ccccc4nc23)cc1,,12.6 µM (active)
CCC(C)c1ccccc1NC(=O)CN(C)CC(=O)Nc1ccccc1SC (configuration not stated),1.98%,
O=c1c2ccccc2nc(CSc2nnnn2-c2ccccc2)n1-c1ccccc1,1.59%,
COc1cccc(CC(=O)Nc2nc(-c3ccc(OC)c(OC)c3)cs2)c1,2.09%,
CCn1c(=O)c(=O)n(CC)c2cc(S(=O)(=O)N3CCc4ccccc43)ccc21,9.29%,
CCOc1cc(/C=C(\C#N)c2nc(-c3cccs3)c(NC(C)=O)s2)ccc1O,0.455%,
O=C(Nc1cccc(C(F)(F)F)c1)c1cnccn1,-0.998%,
CSc1ccc(S(=O)(=O)Nc2cccc(F)c2)cc1,16.7%,
COc1ccc(C2=NN(C(C)=O)C(c3ccccc3)C2)cc1 (configuration not stated),14.6%,
C=C(C)Cn1c(SCC(=O)NCc2ccco2)nc2sc3c(c2c1=O)CCC3,13.2%,
CC(=O)c1cc2c(cc1NC(=O)Cn1nc(-c3ccc(F)cc3)ccc1=O)OCO2,7.5%,
COc1ccc(N(C(=O)c2snc(C(N)=O)c2N)C(C(=O)NC2CCCC2)c2ccc(C)o2)c(OC)c1 (configuration not stated),-4.98%,
COC(=O)c1ccccc1NC(=O)C1CCN(C(=O)N2CCOc3ccccc32)CC1,-2.9%,
c1ccc(Cc2ccc(OCCn3ccnc3)cc2)cc1,-7.06%,
CCOC(=O)c1cccc(NC(=O)C2CCN(c3ncnc4c3nc3n4CCCCC3)CC2)c1,"0.194% [at 0.46 µM, 0% is enzyme alone, no compound]",
Cc1ccccc1C(=O)N1CCN(c2ccc(NC(=O)c3cccs3)cc2)CC1,-0.0426%,
CCc1ccc(CNC(=O)C2CCN(c3nnc(C)c4c(C)n(-c5ccc(C)cc5)nc34)CC2)cc1,"-0.982% [at 0.46 µM, 0% is enzyme alone, no compound]",
CCn1c(SCc2ccccc2)nc2c(c1=O)SCC2,6.86%,
CCn1cc(CN2CCC(C(=O)Nc3cccc(-c4cccc(Cl)c4)c3)CC2)c(C)n1,-2.51%,
O=C(CCCC(=O)N1CCN(c2cccc(Cl)c2)CC1)c1ccccc1,1.12%,

SMILES,activation,Potency
C/C=C(/C)C(=O)Nc1cccc(C2=NOC3(C2)C[C@@H](C(N)=O)N(C(=O)C2(C)CC2)C3)c1 (some centres not stated),-13%,
COc1ccccc1CN1CCN(C(c2ccccc2)c2ccccc2)CC1,-7.24%,
CC1CCN(C2=NC(=O)/C(=C/c3ccc(O)cc3)S2)CC1,"-2.26% [at 11.5 µM, 0% is enzyme alone, no compound]",
COc1ccc(C2=NN(C(=O)CCC(=O)O)C(c3cccs3)C2)cc1OC (configuration not stated),-0.38%,
Cc1cccc(CSc2nc3c(c(=O)n2C)SCC3)c1,,15.8 µM (active)
Cc1noc(C)c1CSCC(=O)N(CCC(C)C)c1c(N)n(Cc2ccccc2)c(=O)[nH]c1=O,-5.51%,
CC1CCN(C(=S)NC(=O)c2ccccc2Br)CC1,-7.18%,
CC(C)C(C)NC(=O)COc1nc2ccccc2nc1N(C)C1CCCCC1 (configuration not stated),-0.269%,
COc1ccc(Nc2ncnc3ccc(Br)cc23)c(OC)c1,0.748%,
COc1ccc(N2CCN(S(=O)(=O)CCNC(=O)C34CC5CC(CC(C5)C3)C4)CC2)cc1,0.848%,
Cc1ccccc1-c1nnn(CC(=O)c2ccc(S(=O)(=O)N3CCCC3)cc2)n1,,7.94 µM (active)
Cc1cc2c(cc1S(=O)(=O)NCc1ccc(Cl)cc1)OCC(=O)N2,9.78%,
CCCCC(=O)Nc1ccccc1N1CCN(c2ccc(F)cc2)CC1,"-1.04% [at 11.5 µM, 0% is enzyme alone, no compound]",
O=C(Nc1ccc(C(=O)N2CCCCC2)cc1)c1cccc([N+](=O)[O-])c1,-5.33%,
CCCc1cc(C(=O)N2CCCC(CO)(CCCc3ccccc3)C2)n(C)n1 (configuration not stated),0.0637%,
CC(=O)c1ccc(N2CCN(C(=O)c3ccc4nc[nH]c4c3)CC2)cc1,-5.96%,
Cc1ccc(C(=O)c2coc3ccc(O)c(CN(C)C)c23)cc1,2.77%,
CN(CC1CCCO1)S(=O)(=O)c1ccc(C(=O)Nc2ccc([N+](=O)[O-])cc2)cc1 (configuration not stated),0.137%,
CCN(C(=O)COc1ccc(C(=O)c2ccccc2)cc1)c1ccccc1,-0.0123%,
Cc1ccccc1CN1C[C@@H]2C[C@@H](c3cn(C)nc3-c3ccccc3)N3CCC[C@@]23C1=O,,5.62 µM (active)
COc1ccc(-n2nc(C(=O)NCC(=O)N3CCN(c4ccccc4OC)CC3)c3ccccc3c2=O)c(OC)c1,-0.0302%,
